This is an account of results in the supplement of paper PMC9694430.

In the first experiment the test system is LOC_OS02G54510-cb004. The experiment is described as follows: thermal shift delta Tm vs DMSO control; higher = stronger stabilization (binding). The settings on record: 12.5 µM; protein concentration 2 µM. Summed up:
(§1)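 Purified, E. coli-expressed rice kinase domain constructs were tested by differential scanning fluorimetry in 96-well plates: 19.5 μl of 2 μM kinase in 100 mM potassium phosphate pH 7.5, 150 mM NaCl, 10% glycerol, 5 × SYPRO Orange, plus compound in DMSO. Fluorescence was read from 25°C to 95°C at 0.05°C/s. Melting temperatures came from Boltzmann fits, and the shift is the triplicate mean relative to protein with DMSO alone.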
As for `CN1CCN(c2ccc3nc(-c4c(N)c5c(F)cccc5[nH]c4=O)[nH]c3c2)CC1` [Dovitinib (TKI-258, CHIR-258)], the “thermal shift delta Tm” value came to 0.96 °C.

On to `NC(=O)c1ccc2nc(-c3ccc(Oc4ccc(Cl)cc4)cc3)[nH]c2c1` [Chk2 Inhibitor II (BML-277)], for which the “thermal shift delta Tm” value was -0.11 °C.

With `CC1(C)OCCn2c1nc1c(N3CCOCC3)nc(-c3cnc(N)nc3)nc12`, the “thermal shift delta Tm” value amounted to 0.42 °C.

Consider `C=CC(=O)Nc1cccc(Nc2nc(Nc3ccc(OCCOC)cc3)ncc2F)c1`, for which the “thermal shift delta Tm” value was 1.8 °C.

Consider `NC(=O)c1cnc(N[C@@H]2CCCC[C@@H]2N)nc1Nc1cccc(-n2nccn2)c1`, for which the “thermal shift delta Tm” value amounted to 2.55 °C.

For `CNC(=O)c1cc(Oc2ccc3nc(N[C@@H]4CCCC[C@H]4O)sc3c2)ccn1`, the “thermal shift delta Tm” value was -0.11 °C.

Turning to `CCn1c2ccccc2c2cc(Nc3ccnc(NCCCN4CCOCC4)n3)ccc21`, the “thermal shift delta Tm” value came out at 0.13 °C.

As for `CCC(=O)Nc1cccc(Oc2nc(Nc3ccc(N4CCN(C)CC4)cc3OC)ncc2Cl)c1`, the “thermal shift delta Tm” value is -0.03 °C.

Turning to `CN1CCN(c2nc(C3=C(c4c[nH]c5ccccc45)C(=O)NC3=O)c3ccccc3n2)CC1` [Sotrastaurin], the “thermal shift delta Tm” value turned out to be 0.21 °C.

As to `C=CCc1ccc(O)c(-c2ccc(O)c(CC=C)c2)c1` [Honokiol], the “thermal shift delta Tm” value stood at 0.26 °C.

A further experiment relates to LOC_OS03G04050-cb001. The description is as above. As to conditions: 12.5 µM; protein concentration 2 µM. Summed up:
as §1
As to `COc1ccc(CC(=O)Nc2nc3c(s2)CCc2ccccc2-3)cc1OC`, the “thermal shift delta Tm” value turned out to be 0.51 °C.

As for `CNS(=O)(=O)Nc1nccc(Cc2c(C)c3ccc(Oc4ncccn4)cc3oc2=O)c1F`, the “thermal shift delta Tm” value is 0.37 °C.

`C[C@H](NC(=O)/C(C#N)=C/c1cccc(Br)n1)c1ccccc1`: the “thermal shift delta Tm” value worked out at 0.05 °C.

Regarding `COc1ccc(COc2cc3oc(=O)c4cc(C(C)O)ccc4c3cc2OC)cc1` (configuration not stated) [Palomid 529 (P529)], the “thermal shift delta Tm” value came to 0.37 °C.

With `CC(C)(C)Cn1c(N)nc2ccc(-c3[nH]c(C(C)(C)C)nc3-c3ccc(F)cc3)nc21`, the “thermal shift delta Tm” value stood at 0.52 °C.

On to `COc1ccccc1-c1cc(Nc2cccc(CS(N)(=O)=O)c2)ncn1`, for which the “thermal shift delta Tm” value was determined as 0.43 °C.

For `Cn1cnc(N)c2ncnc1-2` [3-Methyladenine (3-MA)], the “thermal shift delta Tm” value was 0.47 °C.

For the molecule `C=CC(=O)N[C@H]1CCOC[C@H]1Nc1ncc2cc(-c3c(Cl)c(OC)cc(OC)c3Cl)ccc2n1`, the “thermal shift delta Tm” value came to 0.08 °C.

`CCS(=O)(=O)Nc1ccc2c(c1)/C(=C(/Nc1ccc(CN3CCCCC3)cc1)c1ccccc1)C(=O)N2` [Hesperadin]: the “thermal shift delta Tm” value stood at 0.02 °C.

On to `Cc1cc(Nc2cc(N3CCN(C)CC3)nc(/C=C/c3ccccc3)n2)n[nH]1` [ENMD-2076 L-(+)-Tartaric acid], for which the “thermal shift delta Tm” value turned out to be 0.44 °C.

As for `Cc1ccc(F)c(NC(=O)Nc2ccc(-c3cccc4[nH]nc(N)c34)cc2)c1` [Linifanib (ABT-869)], the “thermal shift delta Tm” value came to 0.3 °C.

As to `CO[C@H]1C[C@@H]2CC[C@@H](C)[C@@](O)(O2)C(=O)C(=O)N2CCCC[C@H]2C(=O)O[C@H]([C@H](C)C[C@@H]2CC[C@@H](OCCO)[C@H](OC)C2)CC(=O)[C@H](C)/C=C(\C)[C@@H](O)[C@@H](OC)C(=O)[C@H](C)C[C@H](C)/C=C/C=C/C=C/1C` [Everolimus (RAD001)], the “thermal shift delta Tm” value stood at 0.59 °C.

As to `CCCCCCCCCCCCCCCCn1cc[n+](Cc2ccccc2)c1C`, the “thermal shift delta Tm” value was -4.41 °C.

With `O=C(/C=C/c1ccc(O)c(O)c1)c1ccc(O)cc1O` [Butein], the “thermal shift delta Tm” value was 1.9 °C.

Consider `NC(=O)c1ncn([C@@H]2O[C@H](CO)[C@@H](O)[C@H]2O)c1N` [AICAR (Acadesine)], for which the “thermal shift delta Tm” value turned out to be 0.68 °C.

For the molecule `COCCOc1ccc2c(c1)ncn2-c1ccc2cccc(N3CCC(N)CC3)c2n1`, the “thermal shift delta Tm” value was 0.25 °C.

For `CCCCCCCCCCCCCCCCCCOP(=O)([O-])OC1CC[N+](C)(C)CC1` [Perifosine (KRX-0401)], the “thermal shift delta Tm” value is -3.06 °C.

On to `COc1ccc(-c2ccc3c(N4CCOCC4)nc(N4C[C@@H](C)O[C@@H](C)C4)nc3n2)cc1CO`, for which the “thermal shift delta Tm” value was -0.03 °C.

Consider `Cc1cc(Nc2nc(N[C@@H](C)c3ccc(F)cc3)c(C#N)cc2F)n[nH]1`, for which the “thermal shift delta Tm” value is 0.11 °C.

With `O=c1nc(N2CCOCC2)oc2c(-c3cccc4c3sc3ccccc34)cccc12`, the “thermal shift delta Tm” value is -0.14 °C.

In the case of `Cn1cc(-c2ccc3nnc(C(F)(F)c4ccc5ncccc5c4)n3n2)cn1`, the “thermal shift delta Tm” value was determined as 0.41 °C.

Take `Cc1cc(C(C)Nc2ccccc2)c2nc(N3CCOCC3)cc(=O)n2c1` (configuration not stated): the “thermal shift delta Tm” value was 0.44 °C.

For `COc1cc(N2CCC(N(C)C)CC2)ccc1Nc1ncc(Cl)c(Nc2ccccc2P(C)(C)=O)n1`, the “thermal shift delta Tm” value amounted to 0.53 °C.

Consider `CC(C)c1cnn2c(NCc3ccccc3)cc(NCCCCCCN)nc12`, for which the “thermal shift delta Tm” value was determined as 0.33 °C.

Take `Cc1cc([C@@H](C)Nc2ccccc2C(=O)O)c2nc(N3CCOCC3)cc(=O)n2c1`: the “thermal shift delta Tm” value turned out to be 0.29 °C.

For the molecule `CC(C)NC(=O)C1CCC(n2c(NC(=O)c3ccc(F)cc3)nc3ccc(CN4CCC(C(C)(C)O)CC4)cc32)CC1` (configuration not stated) [Belizatinib (TSR-011)], the “thermal shift delta Tm” value is 0.67 °C.

In the case of `COc1ccc(-c2ccc3ncc4c(c3c2)n(-c2ccc(N3CCNCC3)c(C(F)(F)F)c2)c(=O)n4C)cn1`, the “thermal shift delta Tm” value was 0.36 °C.

Consider `CN1CCN(c2ccc3nc(-c4c(N)c5c(F)cccc5[nH]c4=O)[nH]c3c2)CC1` [Dovitinib (TKI-258, CHIR-258)], for which the “thermal shift delta Tm” value worked out at 0.58 °C.

Take `NC(=O)c1ccc2nc(-c3ccc(Oc4ccc(Cl)cc4)cc3)[nH]c2c1` [Chk2 Inhibitor II (BML-277)]: the “thermal shift delta Tm” value worked out at 0.47 °C.

As to `CC1(C)OCCn2c1nc1c(N3CCOCC3)nc(-c3cnc(N)nc3)nc12`, the “thermal shift delta Tm” value amounted to 0.09 °C.

As for `C=CC(=O)Nc1cccc(Nc2nc(Nc3ccc(OCCOC)cc3)ncc2F)c1`, the “thermal shift delta Tm” value worked out at 1.14 °C.

Consider `NC(=O)c1cnc(N[C@@H]2CCCC[C@@H]2N)nc1Nc1cccc(-n2nccn2)c1`, for which the “thermal shift delta Tm” value turned out to be 0.07 °C.

In the case of `CNC(=O)c1cc(Oc2ccc3nc(N[C@@H]4CCCC[C@H]4O)sc3c2)ccn1`, the “thermal shift delta Tm” value worked out at 0.37 °C.

Consider `CCn1c2ccccc2c2cc(Nc3ccnc(NCCCN4CCOCC4)n3)ccc21`, for which the “thermal shift delta Tm” value worked out at 0.05 °C.

Consider `CCC(=O)Nc1cccc(Oc2nc(Nc3ccc(N4CCN(C)CC4)cc3OC)ncc2Cl)c1`, for which the “thermal shift delta Tm” value stood at 0.41 °C.

Consider `CN1CCN(c2nc(C3=C(c4c[nH]c5ccccc45)C(=O)NC3=O)c3ccccc3n2)CC1` [Sotrastaurin], for which the “thermal shift delta Tm” value was found to be 0.22 °C.

Regarding `C=CCc1ccc(O)c(-c2ccc(O)c(CC=C)c2)c1` [Honokiol], the “thermal shift delta Tm” value was 0.72 °C.
